Columns and labels:
[1] = biological target: Serine/threonine-protein kinase MARK2 (Homo sapiens) (UniProt Q7KZI7); settings: at 1 µM
[2] = biological target: PAS domain-containing serine/threonine-protein kinase (Homo sapiens) (UniProt Q96RG2); settings: at 0.1 µM
[3] = biological target: PAS domain-containing serine/threonine-protein kinase (Homo sapiens) (UniProt Q96RG2); settings: at 1 µM
[4] = biological target: Phosphorylase b kinase gamma catalytic chain, skeletal muscle/heart isoform (Homo sapiens) (UniProt Q16816); settings: at 0.1 µM
[5] = biological target: Phosphorylase b kinase gamma catalytic chain, skeletal muscle/heart isoform (Homo sapiens) (UniProt Q16816); settings: at 1 µM
[6] = biological target: T1, Phosphorylase b kinase gamma catalytic chain, liver/testis isoform (Homo sapiens) (UniProt P15735); settings: at 0.1 µM
T1 sequence (whole entry): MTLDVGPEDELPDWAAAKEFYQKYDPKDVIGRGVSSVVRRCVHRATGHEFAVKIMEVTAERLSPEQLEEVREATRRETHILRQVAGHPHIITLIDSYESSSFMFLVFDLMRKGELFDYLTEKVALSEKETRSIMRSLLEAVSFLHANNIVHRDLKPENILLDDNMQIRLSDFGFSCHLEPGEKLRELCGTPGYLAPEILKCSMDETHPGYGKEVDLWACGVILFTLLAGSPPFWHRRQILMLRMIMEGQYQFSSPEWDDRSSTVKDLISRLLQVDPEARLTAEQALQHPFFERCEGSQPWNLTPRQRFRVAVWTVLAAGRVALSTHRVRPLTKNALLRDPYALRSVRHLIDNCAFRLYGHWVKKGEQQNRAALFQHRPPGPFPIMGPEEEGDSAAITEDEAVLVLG

[7] = biological target: T1, Phosphorylase b kinase gamma catalytic chain, liver/testis isoform (Homo sapiens); settings: at 1 µM
[8] = biological target: Serine/threonine-protein kinase pim-1 (Homo sapiens) (UniProt P11309); settings: at 0.1 µM
[9] = biological target: Serine/threonine-protein kinase pim-1 (Homo sapiens) (UniProt P11309); settings: at 1 µM
[10] = biological target: Serine/threonine-protein kinase pim-2 (Homo sapiens) (UniProt Q9P1W9); settings: at 0.1 µM
[11] = biological target: Serine/threonine-protein kinase pim-2 (Homo sapiens) (UniProt Q9P1W9); settings: at 1 µM
[12] = biological target: Serine/threonine-protein kinase pim-3 (Homo sapiens) (UniProt Q86V86); settings: at 0.1 µM
[13] = biological target: Serine/threonine-protein kinase pim-3 (Homo sapiens) (UniProt Q86V86); settings: at 1 µM
[14] = biological target: T2, MAP kinase-activated protein kinase 5 (Homo sapiens) (UniProt Q8IW41); settings: at 0.1 µM
T2 sequence (whole entry): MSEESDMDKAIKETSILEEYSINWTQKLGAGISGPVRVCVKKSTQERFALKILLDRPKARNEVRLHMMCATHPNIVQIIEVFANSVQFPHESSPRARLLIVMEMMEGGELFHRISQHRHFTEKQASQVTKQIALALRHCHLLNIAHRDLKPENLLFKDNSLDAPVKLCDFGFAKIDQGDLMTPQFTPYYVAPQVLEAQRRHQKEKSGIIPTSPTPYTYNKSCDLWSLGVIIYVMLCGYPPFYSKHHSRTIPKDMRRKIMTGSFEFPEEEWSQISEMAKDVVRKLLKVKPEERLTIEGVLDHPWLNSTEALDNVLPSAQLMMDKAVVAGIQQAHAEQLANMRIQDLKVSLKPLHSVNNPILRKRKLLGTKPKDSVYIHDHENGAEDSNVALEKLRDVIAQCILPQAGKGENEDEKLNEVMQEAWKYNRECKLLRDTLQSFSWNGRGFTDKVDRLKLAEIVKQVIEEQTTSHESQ

[15] = biological target: T2, MAP kinase-activated protein kinase 5 (Homo sapiens); settings: at 1 µM
[16] = biological target: Serine/threonine-protein kinase SIK1 (Homo sapiens) (UniProt P57059); settings: at 0.1 µM
[17] = biological target: Serine/threonine-protein kinase SIK1 (Homo sapiens) (UniProt P57059); settings: at 1 µM
[18] = biological target: Serine/threonine-protein kinase SIK2 (Homo sapiens) (UniProt Q9H0K1); settings: at 0.1 µM
[19] = biological target: Serine/threonine-protein kinase SIK2 (Homo sapiens) (UniProt Q9H0K1); settings: at 1 µM
[20] = biological target: T3, Serine/threonine-protein kinase TBK1 (Homo sapiens) (UniProt Q9UHD2); settings: at 0.1 µM;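 further: values are the mean TBK1 inhibition, taken from the GSK PKIS screening data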
T3 sequence (whole entry): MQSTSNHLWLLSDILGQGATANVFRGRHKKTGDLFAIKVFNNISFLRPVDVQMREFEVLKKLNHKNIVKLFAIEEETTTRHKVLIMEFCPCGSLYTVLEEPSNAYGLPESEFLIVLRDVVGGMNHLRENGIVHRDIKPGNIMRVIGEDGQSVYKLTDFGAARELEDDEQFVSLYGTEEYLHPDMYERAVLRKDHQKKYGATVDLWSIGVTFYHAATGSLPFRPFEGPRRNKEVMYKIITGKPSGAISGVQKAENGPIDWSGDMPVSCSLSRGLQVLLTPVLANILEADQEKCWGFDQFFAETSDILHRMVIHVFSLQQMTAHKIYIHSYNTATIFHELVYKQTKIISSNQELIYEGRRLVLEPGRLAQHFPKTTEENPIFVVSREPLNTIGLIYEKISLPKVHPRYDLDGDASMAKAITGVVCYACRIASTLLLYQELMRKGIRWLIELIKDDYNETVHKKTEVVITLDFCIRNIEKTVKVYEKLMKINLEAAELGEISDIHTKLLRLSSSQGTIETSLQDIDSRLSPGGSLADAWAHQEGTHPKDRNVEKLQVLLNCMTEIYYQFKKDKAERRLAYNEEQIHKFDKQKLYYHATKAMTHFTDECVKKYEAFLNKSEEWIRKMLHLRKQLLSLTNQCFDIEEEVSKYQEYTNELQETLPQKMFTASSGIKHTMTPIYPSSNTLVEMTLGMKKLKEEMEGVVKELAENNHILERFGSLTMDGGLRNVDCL

Serine/threonine-protein kinase pim-1 (Homo sapiens), sequence (P11309 whole entry, looked up): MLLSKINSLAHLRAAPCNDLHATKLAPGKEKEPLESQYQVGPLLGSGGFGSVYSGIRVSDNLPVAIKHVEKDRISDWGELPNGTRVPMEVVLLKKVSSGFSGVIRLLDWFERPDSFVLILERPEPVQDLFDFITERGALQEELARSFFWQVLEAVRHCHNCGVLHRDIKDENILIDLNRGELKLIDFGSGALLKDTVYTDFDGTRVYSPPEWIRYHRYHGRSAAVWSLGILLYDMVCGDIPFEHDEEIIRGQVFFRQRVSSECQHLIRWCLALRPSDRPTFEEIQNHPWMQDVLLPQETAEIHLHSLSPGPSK
Serine/threonine-protein kinase SIK1 (Homo sapiens), sequence (P57059 whole entry): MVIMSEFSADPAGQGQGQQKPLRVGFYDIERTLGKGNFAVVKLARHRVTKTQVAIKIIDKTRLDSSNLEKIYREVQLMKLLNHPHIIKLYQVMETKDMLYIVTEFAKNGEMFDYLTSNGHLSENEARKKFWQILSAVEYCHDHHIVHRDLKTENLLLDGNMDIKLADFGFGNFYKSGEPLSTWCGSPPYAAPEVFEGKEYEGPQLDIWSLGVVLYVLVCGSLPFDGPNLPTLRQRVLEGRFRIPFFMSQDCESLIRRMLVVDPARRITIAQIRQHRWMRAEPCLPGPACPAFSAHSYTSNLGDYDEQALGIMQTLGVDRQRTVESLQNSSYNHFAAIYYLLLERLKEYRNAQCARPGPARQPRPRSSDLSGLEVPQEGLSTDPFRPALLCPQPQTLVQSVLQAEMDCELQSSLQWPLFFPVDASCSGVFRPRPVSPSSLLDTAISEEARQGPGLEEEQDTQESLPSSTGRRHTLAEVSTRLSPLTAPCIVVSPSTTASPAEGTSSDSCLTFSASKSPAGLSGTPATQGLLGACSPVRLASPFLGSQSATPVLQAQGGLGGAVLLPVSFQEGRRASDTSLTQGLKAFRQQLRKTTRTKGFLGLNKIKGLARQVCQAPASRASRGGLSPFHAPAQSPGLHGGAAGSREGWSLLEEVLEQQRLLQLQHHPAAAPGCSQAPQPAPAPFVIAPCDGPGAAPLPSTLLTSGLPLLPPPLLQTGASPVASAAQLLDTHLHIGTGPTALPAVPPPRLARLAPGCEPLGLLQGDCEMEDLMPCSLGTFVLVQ
Serine/threonine-protein kinase SIK2 (Homo sapiens), sequence (Q9H0K1 whole entry, looked up): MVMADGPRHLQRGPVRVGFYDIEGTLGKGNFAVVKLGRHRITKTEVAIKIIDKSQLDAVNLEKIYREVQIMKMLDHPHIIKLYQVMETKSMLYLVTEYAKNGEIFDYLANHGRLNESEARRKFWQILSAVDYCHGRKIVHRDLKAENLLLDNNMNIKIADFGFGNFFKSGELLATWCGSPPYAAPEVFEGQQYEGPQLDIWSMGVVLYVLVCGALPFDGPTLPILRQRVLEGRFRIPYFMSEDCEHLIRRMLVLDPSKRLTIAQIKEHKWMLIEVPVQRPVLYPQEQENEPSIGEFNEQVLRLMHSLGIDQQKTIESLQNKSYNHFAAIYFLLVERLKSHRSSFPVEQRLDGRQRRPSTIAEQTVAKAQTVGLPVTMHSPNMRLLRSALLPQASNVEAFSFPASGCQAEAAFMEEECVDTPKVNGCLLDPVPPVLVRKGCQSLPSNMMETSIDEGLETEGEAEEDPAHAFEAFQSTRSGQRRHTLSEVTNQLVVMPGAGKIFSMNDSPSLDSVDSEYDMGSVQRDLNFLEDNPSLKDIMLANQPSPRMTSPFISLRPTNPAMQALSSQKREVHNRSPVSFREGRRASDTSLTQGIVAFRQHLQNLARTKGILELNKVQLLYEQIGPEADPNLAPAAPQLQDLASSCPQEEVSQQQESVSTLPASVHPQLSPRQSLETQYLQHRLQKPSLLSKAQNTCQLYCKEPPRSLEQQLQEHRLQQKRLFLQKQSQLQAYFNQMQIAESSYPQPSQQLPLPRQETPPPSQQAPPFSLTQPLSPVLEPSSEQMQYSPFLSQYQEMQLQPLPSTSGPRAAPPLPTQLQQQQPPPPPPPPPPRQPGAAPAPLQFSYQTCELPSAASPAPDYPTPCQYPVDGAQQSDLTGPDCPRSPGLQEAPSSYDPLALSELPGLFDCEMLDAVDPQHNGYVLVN
Serine/threonine-protein kinase MARK2 (Homo sapiens), sequence (Q7KZI7 whole entry, the tested form may be a part): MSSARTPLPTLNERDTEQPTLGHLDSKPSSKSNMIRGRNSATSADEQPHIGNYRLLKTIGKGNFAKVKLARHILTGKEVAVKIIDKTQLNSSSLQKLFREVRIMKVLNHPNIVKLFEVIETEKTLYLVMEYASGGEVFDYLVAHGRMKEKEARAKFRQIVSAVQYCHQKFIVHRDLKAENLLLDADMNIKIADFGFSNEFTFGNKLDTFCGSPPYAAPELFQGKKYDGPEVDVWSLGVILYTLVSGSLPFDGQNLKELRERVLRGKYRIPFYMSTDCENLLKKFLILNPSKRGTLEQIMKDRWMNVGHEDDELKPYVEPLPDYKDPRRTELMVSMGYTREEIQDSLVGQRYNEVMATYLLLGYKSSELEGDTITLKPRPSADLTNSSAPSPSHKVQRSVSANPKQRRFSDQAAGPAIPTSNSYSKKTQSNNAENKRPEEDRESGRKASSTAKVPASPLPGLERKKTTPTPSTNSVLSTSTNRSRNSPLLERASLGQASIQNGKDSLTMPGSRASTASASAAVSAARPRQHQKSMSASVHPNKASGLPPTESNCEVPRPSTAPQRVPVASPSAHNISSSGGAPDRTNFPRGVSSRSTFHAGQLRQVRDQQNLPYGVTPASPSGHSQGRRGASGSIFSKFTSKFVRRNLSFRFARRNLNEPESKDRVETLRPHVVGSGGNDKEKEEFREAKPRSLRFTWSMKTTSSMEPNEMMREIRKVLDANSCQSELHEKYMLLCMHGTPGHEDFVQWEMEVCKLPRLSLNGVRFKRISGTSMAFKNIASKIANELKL
PAS domain-containing serine/threonine-protein kinase (Homo sapiens), sequence (Q96RG2 whole entry, the tested form may be a part, canonical isoform): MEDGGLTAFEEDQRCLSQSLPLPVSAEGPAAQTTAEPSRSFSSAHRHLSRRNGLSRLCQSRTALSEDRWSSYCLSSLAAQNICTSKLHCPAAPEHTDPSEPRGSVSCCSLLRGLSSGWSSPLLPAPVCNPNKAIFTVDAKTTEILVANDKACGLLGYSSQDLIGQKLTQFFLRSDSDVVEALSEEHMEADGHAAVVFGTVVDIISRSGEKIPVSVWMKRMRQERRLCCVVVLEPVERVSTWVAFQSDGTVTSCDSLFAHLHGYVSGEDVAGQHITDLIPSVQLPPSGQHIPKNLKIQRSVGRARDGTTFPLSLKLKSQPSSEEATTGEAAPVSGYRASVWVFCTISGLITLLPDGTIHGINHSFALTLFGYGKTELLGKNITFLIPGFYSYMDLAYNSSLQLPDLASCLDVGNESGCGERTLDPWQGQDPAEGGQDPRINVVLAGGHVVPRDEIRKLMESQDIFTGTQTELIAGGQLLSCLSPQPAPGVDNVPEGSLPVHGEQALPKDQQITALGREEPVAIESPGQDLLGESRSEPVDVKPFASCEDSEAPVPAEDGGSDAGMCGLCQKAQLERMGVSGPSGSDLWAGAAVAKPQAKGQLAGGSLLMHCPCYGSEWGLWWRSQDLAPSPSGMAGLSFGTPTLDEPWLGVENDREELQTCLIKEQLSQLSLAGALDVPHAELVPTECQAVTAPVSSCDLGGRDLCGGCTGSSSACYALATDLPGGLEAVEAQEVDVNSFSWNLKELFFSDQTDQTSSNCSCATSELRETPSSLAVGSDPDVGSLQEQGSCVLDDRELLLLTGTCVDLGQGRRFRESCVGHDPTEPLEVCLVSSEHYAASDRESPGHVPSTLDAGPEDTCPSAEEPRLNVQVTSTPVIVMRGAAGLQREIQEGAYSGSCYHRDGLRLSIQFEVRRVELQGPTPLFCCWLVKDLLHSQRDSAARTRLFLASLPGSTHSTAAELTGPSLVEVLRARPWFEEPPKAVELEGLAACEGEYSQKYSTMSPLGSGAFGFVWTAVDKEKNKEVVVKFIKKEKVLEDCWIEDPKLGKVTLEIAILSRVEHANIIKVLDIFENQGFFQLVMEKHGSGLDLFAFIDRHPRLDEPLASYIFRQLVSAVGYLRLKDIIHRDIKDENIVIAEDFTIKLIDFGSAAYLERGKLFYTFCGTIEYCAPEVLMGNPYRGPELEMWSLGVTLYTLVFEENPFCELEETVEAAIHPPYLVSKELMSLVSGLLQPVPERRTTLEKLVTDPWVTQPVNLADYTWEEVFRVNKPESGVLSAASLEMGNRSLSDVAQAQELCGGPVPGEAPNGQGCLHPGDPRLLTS
Phosphorylase b kinase gamma catalytic chain, skeletal muscle/heart isoform (Homo sapiens), sequence (Q16816 whole entry, looked up, canonical isoform): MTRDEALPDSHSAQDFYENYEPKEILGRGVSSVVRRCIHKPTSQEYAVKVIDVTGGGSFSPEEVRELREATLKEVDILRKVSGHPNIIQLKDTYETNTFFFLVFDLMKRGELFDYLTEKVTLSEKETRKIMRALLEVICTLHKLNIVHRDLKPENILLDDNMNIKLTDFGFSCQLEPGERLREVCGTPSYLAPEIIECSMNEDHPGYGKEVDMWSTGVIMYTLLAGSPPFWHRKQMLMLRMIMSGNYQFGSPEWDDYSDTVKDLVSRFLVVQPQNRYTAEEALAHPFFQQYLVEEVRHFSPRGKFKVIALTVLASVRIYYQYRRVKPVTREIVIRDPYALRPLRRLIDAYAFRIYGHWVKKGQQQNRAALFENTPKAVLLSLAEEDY

SMILES	inhibition [1]	inhibition [2]	inhibition [3]	inhibition [4]	inhibition [5]	inhibition [6]	inhibition [7]	inhibition [8]	inhibition [9]	inhibition [10]	inhibition [11]	inhibition [12]	inhibition [13]	inhibition [14]	inhibition [15]	inhibition [16]	inhibition [17]	inhibition [18]	inhibition [19]	inhibition [20]
c1cnn2ncc(-c3ccnc(Nc4ccc5c(c4)OCCO5)n3)c2c1	14.3%	-0.33%	0.82%	5.46%	27.6%	7.04%	17.1%	0.98%	7.95%	0.25%	4.39%	0.84%	16.2%	1.78%	2.58%	9.87%	20.4%	11.1%	17.7%	3.41%
COc1cc2ncn(-c3cc(OCc4ccccc4C(F)(F)F)c(C(N)=O)s3)c2cc1OC	12.2%	-0.15%	0.3%	6.17%	8.75%	5.36%	6.56%	-0.79%	2.8%	-3.6%	-2.85%	-0.3%	5.54%	1.22%	2.23%	9.96%	56.6%	5.82%	35.4%	3.59%
COc1ccc(COc2ccc(Cc3cnc(N)nc3N)cc2OC)cc1	3.13%	1.77%	0.54%	-0.96%	1.56%	1.58%	-1.66%	1.34%	0.49%	2.71%	3.29%	2.12%	0.23%	-0.2%	-1.74%	-2.62%	2.92%	-5.52%	-1.07%	2.12%
COc1cc2ncn(-c3cc(O[C@@H](C)c4ccccc4Cl)c(C(N)=O)s3)c2cc1OC	5.29%	0.19%	1.28%	5.83%	8.24%	6.55%	6.6%	-0.02%	1.8%	-0.11%	0.91%	0.03%	4.24%	1.26%	1.22%	6.27%	18.1%	2.99%	12%	4.39%
O=C1NC(=O)C(c2cccc(Cl)c2)=C1Nc1ccc(O)c(Cl)c1	16.3%	1.02%	0.49%	2.04%	6.07%	1.35%	-1.03%	1.35%	3.87%	0.87%	1.76%	-0.02%	0.87%	-0.23%	-0.79%	-4.1%	9.22%	-3.06%	19.8%	3.62%
COc1ccc(-c2nn3ncccc3c2-c2ccnc(Nc3ccc(Cl)c(C(F)(F)F)c3)n2)cc1	-0.83%	0.24%	2.12%	3.41%	5.53%	2.13%	5.41%	0.1%	0.37%	0.12%	0.14%	1.02%	2.53%	1.42%	1.91%	2.76%	5.43%	5.44%	1.72%	0.22%
CCn1c(-c2nonc2N)nc2c(C#CC(C)(C)O)nc(CN3CCCC3)cc21	10%	0.49%	1.59%	2.9%	2.56%	-2.3%	-1.9%	0.28%	-0.73%	0.26%	1.6%	-0.35%	0.7%	-0.65%	-1.46%	-1.04%	0.38%	-6.78%	-1.41%	1.77%
O=C(Nc1n[nH]c2nc(-c3ccco3)c(Br)cc12)C1CC1	2.09%	0.09%	-1.87%	1.65%	2.36%	4.24%	1.34%	-0.5%	0.54%	-0.2%	0.42%	-1.42%	-2.95%	0.87%	0.07%	2.49%	5.66%	3.56%	5%	6.52%
O=C1Nc2ccc(C(=O)c3ccco3)cc2C1=Cc1cc(Cl)c(O)c(Cl)c1	8.29%	-0.44%	-0.13%	2.98%	9.29%	3.61%	2.94%	3.39%	31.8%	2.1%	17.9%	12%	53.4%	1.97%	8.16%	4.01%	10.6%	10.5%	6.6%	4.59%
N#Cc1c(NC(=O)c2cccc3ccccc23)sc2c1CCCC2	1.22%	-0.47%	-1.11%	8.32%	5.08%	2.74%	1.46%	0.51%	0.27%	-0.34%	-0.27%	-0.51%	-1.85%	0.72%	0.28%	7.26%	9.67%	2.47%	12.4%	0.12%
CCn1c(-c2nonc2N)nc2cnc(Oc3cccc(NC(=O)c4ccc(OCCN5CCOCC5)cc4)c3)cc21	11%	-1.22%	-0.7%	-3.59%	6.37%	3.34%	1.77%	0.47%	10.4%	-0.49%	0.68%	-1.8%	2.09%	0.82%	1.44%	4.8%	10.1%	8.55%	13.8%	0.71%
COc1cc(C=NNc2ncnc3c2cnn3-c2ccccc2)ccc1O	6.47%	0.58%	-3.11%	2.48%	11.3%	3.34%	2%	1.39%	1.57%	-0.02%	2.11%	-0.48%	-0.21%	0.22%	-0.53%	5.32%	18.5%	7.72%	20.4%	3.55%
NC(=O)c1cccc(Nc2nccc(Nc3cccc4[nH]ncc34)n2)c1	10.3%	0.03%	1.81%	0.63%	12.6%	-5.45%	-1.62%	0.6%	1.43%	0.4%	1.09%	-0.77%	3.49%	-1.41%	-1%	14.8%	68.5%	-4.28%	32.5%	0.88%

From ChEMBL document CHEMBL1961873, “Compounds: GSK PKIS; Assays: Nanosyn kinase panel” (2012)
